Screening results (PubChem)
SARS 3CLpro inh-1 – SARS-CoV 3CLpro protease inhibition; hit rate 0.14% among 290,000; recombinant SARS-CoV 3CLpro, quenched FRET peptide cleavage; P0C6X7; AID 1706; inhibition, % at 6 µM; in the data active = inhibition above about 12%
PfHsp40 yeast – restores yeast growth despite PfHsp40 toxicity | AID 504582 | hit rate 0.68% among 340,000 | growth rescue, % at 12.5 µM | S. cerevisiae expressing PfHsp40, growth rescue, ATP luminescence; in the data active = growth rescue above about 28%, passing the limit was not always enough;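 note: yeast W303a lacking pdr1 and pdr3 grown in galactose medium; growth measured after three days at 30 °C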
Sa RN4220 lethal – kills Staphylococcus aureus RN4220 | S. aureus RN4220 growth, OD600, 16 h | inhibition, % (no concentration beside the values) | hit rate 0.33% among 330,000; in the data active = inhibition above about 85%;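 note: plate controls were untreated cells for no effect and reference antibiotic for full effect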
BJeLR viability – BJeLR cell viability loss; AID 1554; inhibition, % (no concentration beside the values); BJeLR (HRASV12) viability, CellTiter-Glo ATP luminescence, 48 h; hit rate 0.17% among 300,000; in the data active = inhibition above about 50%
Sa ugtP lethal – kills S. aureus RN4220 lacking UgtP | S. aureus RN4220 ugtP deletion, OD600 growth, 16 h | growth inhibition, % (test concentration not listed) | hit rate 0.54% among 330,000 | AID 1259309; in the data active = growth inhibition above about 68%;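 note: plate controls were untreated wells for no effect and antibiotic for full effect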
SARS 3CLpro inh-2 – confirmation of SARS coronavirus 3C-like protease inhibitors. shares compounds with SARS 3CLpro inh-1. QFRET protease activity assay, 3CLpro. inhibition, % at 6 µM. hit rate 36% among 380. AID 1879; in the data active = inhibition above about 13%
The depositor's hits bear a star. Sampled rows, rich in hits. Any-hit rate of the full collection: about 1.3%.

For COCCNc1nc(C)cc(-c2cc(C(=O)NCc3ccccc3)on2)n1 the results were PfHsp40 yeast 0, Sa RN4220 lethal 3, BJeLR viability 5 and Sa ugtP lethal 5.
Screening CCn1c(COc2ccccc2)nnc1SCC(=O)C(C)(C)C returned SARS 3CLpro inh-1 15*, PfHsp40 yeast -2, Sa RN4220 lethal 5, BJeLR viability 2, Sa ugtP lethal 2 and SARS 3CLpro inh-2 -2.
Screening CCCNC(=O)c1ccc2c(=O)c(O)c(C)[nH]c2c1 returned PfHsp40 yeast 1, Sa RN4220 lethal 7, BJeLR viability 9 and Sa ugtP lethal 2.
Screening CC(C)c1ccc(OCC(=O)NNC(=S)NC(=O)c2ccco2)c(Br)c1 returned SARS 3CLpro inh-1 2, PfHsp40 yeast 2, Sa RN4220 lethal 26, BJeLR viability 16 and Sa ugtP lethal 9.
CCN(CC)P1(=O)OC(c2cc(OC)c(OC)c(OC)c2)=Nc2c1c(C)nn2-c1ccccc1 (stereo unspecified) was read as SARS 3CLpro inh-1 3, PfHsp40 yeast -1, Sa RN4220 lethal 2, BJeLR viability 3 and Sa ugtP lethal -4.
`O=C(c1c(Cl)nc2sccn12)N1CCN(c2cccc(Cl)c2)CC1` gave SARS 3CLpro inh-1 44*, PfHsp40 yeast 6, BJeLR viability 45 and SARS 3CLpro inh-2 3.
For O=C(NC(NC(=S)Nc1cccc(Cl)c1)C(Cl)(Cl)Cl)OCc1ccccc1 (stereo unspecified) the results were SARS 3CLpro inh-1 13*, PfHsp40 yeast -1, Sa RN4220 lethal 90*, BJeLR viability 3, Sa ugtP lethal 96* and SARS 3CLpro inh-2 6.
For O=C(Cc1ccc(Cl)c(Cl)c1)Nc1cccnc1 the results were SARS 3CLpro inh-1 23*, PfHsp40 yeast 0, Sa RN4220 lethal -2, BJeLR viability -9, Sa ugtP lethal 13 and SARS 3CLpro inh-2 21*.
COc1cccc(/C=N/NC(=O)c2nnn(-c3nonc3N)c2CN(C)c2ccccc2)c1 was read as SARS 3CLpro inh-1 12*, PfHsp40 yeast 1, BJeLR viability 4 and SARS 3CLpro inh-2 0.
Oc1ccc(Nc2nc(-c3ccccc3)nc3ccccc23)cc1 was read as SARS 3CLpro inh-1 -2, PfHsp40 yeast -1, Sa RN4220 lethal -7, BJeLR viability 0 and Sa ugtP lethal 15.
NNc1nc2sc3c(c2c(=O)n1C1CCCCC1)CCN(Cc1ccccc1)C3 was read as SARS 3CLpro inh-1 0, PfHsp40 yeast 1, Sa RN4220 lethal 1, BJeLR viability -6 and Sa ugtP lethal 1.
Screening COc1ccc(C(C(=O)NCC2CCCO2)N(C(=O)Cn2nnc3ccccc32)c2ccc(NC(C)=O)cc2)cc1 (stereo unspecified) returned SARS 3CLpro inh-1 35*, PfHsp40 yeast 3, Sa RN4220 lethal 6, BJeLR viability -7, Sa ugtP lethal -1 and SARS 3CLpro inh-2 30*.
`Cc1ccc2c(c1)c1c(n2CC(O)CNC(C)(C)C)CCCC1` (stereo unspecified) gave SARS 3CLpro inh-1 -2, PfHsp40 yeast 1, Sa RN4220 lethal 4 and Sa ugtP lethal -8.
For Cc1cccc(NC(=S)NN2CCOCC2)c1C the results were SARS 3CLpro inh-1 13*, PfHsp40 yeast 0, Sa RN4220 lethal 3, BJeLR viability -20, Sa ugtP lethal 1 and SARS 3CLpro inh-2 0.
O=Cc1c(C(=O)O)n(CC(=O)O)c2ccccc12 was read as SARS 3CLpro inh-1 13*, PfHsp40 yeast 0, Sa RN4220 lethal 3, BJeLR viability 10, Sa ugtP lethal 2 and SARS 3CLpro inh-2 -1.
`S=C(c1ccc(-c2ccccc2Cl)o1)N1CCCCC1` gave SARS 3CLpro inh-1 27*, PfHsp40 yeast 4, Sa RN4220 lethal 14, BJeLR viability -13, Sa ugtP lethal 14 and SARS 3CLpro inh-2 -7.
`Cc1c(C(c2ccc(O)cc2)c2c(O)c3ccccc3oc2=O)c(=O)n(-c2ccccc2)n1C` (stereo unspecified) gave SARS 3CLpro inh-1 6, PfHsp40 yeast 1, Sa RN4220 lethal 3, BJeLR viability -16 and Sa ugtP lethal 48.
For CCCN1C2CCCC1CC(NC(=O)c1ccc(Br)cc1)C2 (stereo unspecified) the results were SARS 3CLpro inh-1 3, PfHsp40 yeast 0, Sa RN4220 lethal 3, BJeLR viability 6 and Sa ugtP lethal 10.
Cn1ncc(Cl)c1C(=O)Nc1ccc2c(c1)OCO2 was read as SARS 3CLpro inh-1 13*, PfHsp40 yeast -1, Sa RN4220 lethal 0, BJeLR viability -1, Sa ugtP lethal -4 and SARS 3CLpro inh-2 0.
For CCOC(=O)c1c(-c2ccccc2)oc2ccc(OCC)cc12 the results were SARS 3CLpro inh-1 4, PfHsp40 yeast 0, Sa RN4220 lethal -5, BJeLR viability -2 and Sa ugtP lethal 79.
